# Reference: PubChem BioAssay (NCI)
# The panel holds about 83,000 compounds, 20% with a hit somewhere; the sample as a whole holds those more often.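 The endpoint reported here, percent growth, reads 100 for growth as untreated, 0 for no net growth and -100 for all cells dead.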 Values without a mark were called inactive. The source made the active and inactive calls. Rule for the calls: active = growth percent below 10; inactive = the rest.
# What was measured:
# Test in all cases: NCI-60 one-dose screen, 48 h (100 = growth as untreated, 0 = no growth, -100 = all killed)
# Conditions in all cases: 10 µM
# BT-549 breast = test system: BT-549 breast
# MDA-MB-435 melanoma = test system: MDA-MB-435 melanoma
# SW-620 colon = test system: SW-620 colon
# MCF7 breast = test system: MCF7 breast
# HCT-116 colon = test system: HCT-116 colon
# HCC-2998 colon = test system: HCC-2998 colon
# KM12 colon = test system: KM12 colon
SMILES,growth (BT-549 breast),growth (MDA-MB-435 melanoma),growth (SW-620 colon),growth (MCF7 breast),growth (HCT-116 colon),growth (HCC-2998 colon),growth (KM12 colon) [%]
CCOC(=O)N1C/C(=C/c2ccc(F)cc2)C(=O)/C(=C/c2ccc(F)cc2)C1,-44.3% (active),-47.4% (active),-66% (active),-45.9% (active),-83.9% (active),-80.9% (active),
N=C(N)c1ccc(-c2ccc(-c3ccco3)o2)cc1,80.2%,55.4%,60.3%,42.8%,42.5%,-28.3% (active),
C#Cc1ccc(-n2c(/C=C/c3ccc(C(F)(F)F)cc3)nc3ncccc3c2=O)cc1,24.8%,6.06% (active),-12.3% (active),14.9%,1.75% (active),18.7%,
COc1ccc(Cl)cc1-n1nnc(-c2nc3ccccc3[nH]2)c1N,98.8%,88.6%,75.6%,94.3%,55.4%,93.4%,
C#Cc1ccc(-n2c(/C=C/c3ccc4ccccc4n3)nc3ncccc3c2=O)cc1,5.21% (active),-11.5% (active),-51% (active),6.42% (active),-25% (active),-75.3% (active),
COc1ccc(/C=C2/CN(CCC#N)C/C(=C\c3ccc(OC)cc3)C2=O)cc1,5.02% (active),-30% (active),-37.2% (active),10.4%,-68.2% (active),-82.3% (active),
N#CCCN1C/C(=C/c2ccc(Br)cc2)C(=O)/C(=C/c2ccc(Br)cc2)C1,-23.3% (active),-43.3% (active),-53.7% (active),0.16% (active),-50.8% (active),-87.4% (active),
COc1cccc(Cn2c(-c3nonc3N)nc3ccccc32)c1,47.9%,-73.9% (active),14.4%,15.5%,18.3%,23.7%,
N=C(N)c1ccc(-c2ccc(-c3cccs3)o2)cc1,85.2%,-49.3% (active),-47.9% (active),3.09% (active),7.25% (active),-66% (active),
CC/C(=C(/c1ccc(OCCN(C)C)cc1)c1ccc(OC(=O)CCCCC(=O)c2c(C)[nH]c(/C=C3\N=C(c4ccc[nH]4)C=C3OC)c2C)cc1)c1ccccc1,60.8%,61.4%,55.8%,-22% (active),48.3%,76.6%,
O=C1/C(=C\c2ccccc2)CN(C(=O)c2ccccc2)C/C1=C\c1ccccc1,2.1% (active),-49.6% (active),-62.3% (active),-36.9% (active),-81.4% (active),-77.9% (active),
C#Cc1ccc(-n2c(/C=C/c3ccc4ccccc4c3)nc3ncccc3c2=O)cc1,52.4%,12.8%,19.2%,18.6%,21%,31.1%,
O=C1/C(=C\c2ccc(F)cc2)CN(C(=O)c2ccccc2F)C/C1=C\c1ccc(F)cc1,-43.2% (active),-47.4% (active),-78.3% (active),-72.1% (active),-75% (active),-83.8% (active),
C#Cc1ccc(-n2c(/C=C/c3ccc(Cl)c(F)c3)nc3ncccc3c2=O)cc1,10.7%,-3.46% (active),-27.3% (active),3.48% (active),-52.8% (active),-84.3% (active),
COc1ccc(/C=C2/CN(C(=O)c3ccccc3F)C/C(=C\c3ccc(OC)cc3)C2=O)cc1,37%,-46.2% (active),-42.3% (active),8.16% (active),-62.6% (active),-73.1% (active),
N=C(N)c1ccc(-c2ccc(-c3ccccc3)o2)nc1,101%,81.4%,86.7%,72.3%,76.6%,27.5%,
CCC(=O)N1C/C(=C/c2ccc(OC)cc2)C(=O)/C(=C/c2ccc(OC)cc2)C1,13.2%,-28.1% (active),-50.1% (active),-4.78% (active),-70.8% (active),-84% (active),
c1ccc(CNc2ncnc3scc(-c4cccs4)c23)nc1,63.7%,63.7%,86.1%,67.1%,66.5%,106%,
COc1ccc(-c2nc(-c3nc4cc(Cl)c(Cl)cc4[nH]3)c3ccccn23)cc1,71.9%,65.2%,79.6%,69.6%,24.8%,76.4%,
CC1(C)Cc2c(sc3ncn4nc(-c5ccc(O)cc5)nc4c23)CO1,65.1%,77.4%,94.5%,66.5%,81.7%,,

SMILES,growth (BT-549 breast),growth (MDA-MB-435 melanoma),growth (SW-620 colon),growth (MCF7 breast),growth (HCT-116 colon),growth (HCC-2998 colon),growth (KM12 colon) [%]
COc1cc(NC(=O)CCSc2nc3ccc(C)cc3c(=O)n2Cc2ccccc2)cc(OC)c1OC,95.5%,92.1%,84.5%,77.6%,35%,112%,
O=C1/C(=C\c2ccc(Br)cc2)CN(C(=O)c2ccccc2F)C/C1=C\c1ccc(Br)cc1,-0.615% (active),-44.9% (active),-56.4% (active),-33.5% (active),-76.1% (active),-81.3% (active),
CC/C(=C(/c1ccc(OCCN(C)C)cc1)c1ccc(OC(=O)CCC(=O)c2c(C)[nH]c(/C=C3\N=C(c4ccc[nH]4)C=C3OC)c2C)cc1)c1ccccc1,48.4%,14%,-42% (active),-12.1% (active),5.92% (active),41.6%,
CCC(=O)N1C/C(=C/c2ccc(Br)cc2)C(=O)/C(=C/c2ccc(Br)cc2)C1,-48.4% (active),-63% (active),-64.2% (active),-16.1% (active),-88.4% (active),-85.9% (active),
O=C1/C(=C\c2ccccc2)CN(C(=O)c2ccccc2F)C/C1=C\c1ccccc1,-24.6% (active),-35.6% (active),-71.7% (active),-37.6% (active),-84.8% (active),-84.1% (active),
CCOC(=O)N1C/C(=C/c2ccc(Cl)cc2)C(=O)/C(=C/c2ccc(Cl)cc2)C1,81.5%,38.4%,1.52% (active),5.24% (active),-60.4% (active),-59.8% (active),
CSc1nn(-c2ccccc2)c2ncnc(Oc3ccccc3)c12,94.5%,102%,104%,107%,85.4%,102%,
N=C(N)c1ccc(-c2ccc(-c3cccs3)s2)s1,66.9%,-88.5% (active),-66.4% (active),-65% (active),-87% (active),-80.3% (active),
COc1ccc(-c2nc(-c3nc4ccc(Cl)cc4[nH]3)c3ccccn23)cc1,42.9%,58.3%,75.2%,41.5%,,,
CCOC(=O)N1C/C(=C/c2ccc(OC)cc2)C(=O)/C(=C/c2ccc(OC)cc2)C1,-12.8% (active),-33.4% (active),-38.7% (active),-5.59% (active),-82.8% (active),-92.5% (active),
C#Cc1ccc(-n2c(/C=C/c3ccc(O)cc3)nc3ncccc3c2=O)cc1,74.9%,-45.5% (active),34.5%,10.5%,48.5%,93%,
N#CCCN1C/C(=C/c2ccc(Cl)cc2)C(=O)/C(=C/c2ccc(Cl)cc2)C1,-24.5% (active),-66.5% (active),-48.4% (active),-10.2% (active),-54.5% (active),-84.6% (active),
CC/C(=C(/c1ccc(OCCN(C)C)cc1)c1ccc(OC(=O)CCCCCCCCC(=O)c2c(C)[nH]c(/C=C3\N=C(c4ccc[nH]4)C=C3OC)c2C)cc1)c1ccccc1,69.2%,52.8%,53.8%,-2.49% (active),21.6%,,
COc1cc(NC(=O)CCSc2nc3ccc(Cl)cc3c(=O)n2Cc2ccccc2)cc(OC)c1OC,73%,89%,86.2%,70%,53%,,
C#Cc1ccc(-n2c(/C=C/c3ccc(O)c(OC)c3)nc3ncccc3c2=O)cc1,95.5%,71.2%,102%,89.1%,97.4%,112%,
Cc1ccc(C(=O)N2C/C(=C/c3ccc(F)cc3)C(=O)/C(=C/c3ccc(F)cc3)C2)cc1,92.5%,84.5%,82.4%,37.7%,10.6%,,
N=C(N)c1ccc(-c2ccc(-c3cccs3)s2)cc1,93.2%,-85.9% (active),-66.2% (active),-79.4% (active),-67.1% (active),-69.5% (active),
COc1ccc(-c2ccc(-c3ccc(C(=N)N)cn3)o2)cc1,86.3%,26.4%,80.4%,47.3%,45.9%,29.1%,
N#CCCN1C/C(=C/c2ccccc2)C(=O)/C(=C/c2ccccc2)C1,44.3%,-30.9% (active),-24.9% (active),-12% (active),-81.7% (active),-81% (active),
CC1(C)CCC(=NNC(N)=S)CC1,125%,111%,105%,99.4%,94.6%,101%,105
